# HTT ATP protect – qHTS Multiplex Assay to Identify Dual Action Probes in a Cell Model of Huntington: Cytoprotection (ATP); Potency, µM (highest dose often 56.4 µM), for inactives: cytoprotection (ATP increase), usual class: activators; 230,000 tested, 0.14% active; PC12 HTT-Q103 induced, cytoprotection, ATP luminescence, 40 h; also: potency is read from the fitted curve at half-maximal effect; % of control where 0% means no effect; nearly all actives have a fitted effect of over 45% in size
#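 Stable PC12 Q103-GFP cells in serum-supplemented, phenol red-free DMEM; induction by tebufenozide at 100 nM final; compound dose series; cell viability quantified luminescently from ATP.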
# HPGD block – qHTS Assay for Inhibitors of HPGD (15-Hydroxyprostaglandin Dehydrogenase). 150,000 tested, 4.3% active. purified HPGD, NADH fluorescence kinetic, PGE2 substrate. Potency, µM, for the others: top-dose activity change, negative = inhibition, usual class: inhibitors; active = well fitted inhibition curve with a large enough effect, not every such curve was filed as active; inconclusive = small, poorly fitted or top-dose-only effect, or another doubt; inactive = no such curve, though single readings can be large or run the other way; also: potency is read from the fitted curve at half-maximal effect; % is scaled to controls: 0 for no effect and ±100 for the full control effect
# Target sequence (P15428 whole entry, looked up): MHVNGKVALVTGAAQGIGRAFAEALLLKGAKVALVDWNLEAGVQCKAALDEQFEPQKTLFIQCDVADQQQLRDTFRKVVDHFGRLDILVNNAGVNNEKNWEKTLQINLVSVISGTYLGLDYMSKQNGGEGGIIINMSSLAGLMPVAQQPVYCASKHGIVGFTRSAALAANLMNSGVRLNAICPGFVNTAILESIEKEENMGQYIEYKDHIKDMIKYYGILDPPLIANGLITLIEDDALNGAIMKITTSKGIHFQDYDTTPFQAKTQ
#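 20 nM HPGD preincubated 15 min at room temperature with compound in 50 mM Tris-HCl pH 8, 0.01% Tween 20. Started with 1 mM NAD+ and 30 uM prostaglandin E2; NADH fluorescence (360/450 nm) read 5 times over 30-s intervals, last minus first.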
# ALDH1A1 inh – qHTS Assay for Inhibitors of Aldehyde Dehydrogenase 1 (ALDH1A1) | Aldehyde dehydrogenase 1A1 (Homo sapiens), P00352 | Purified ALDH1A1, NADH fluorescence, propionaldehyde substrate | Potency, µM (highest dose often 75.3 µM), without a hit: at the top dose activity, negative = inhibition, usual class: inhibitors | 220,000 tested, 7.3% active | AID 1030, 2008; active = well fitted inhibition curve with a large enough effect, not every such curve was filed as active; inconclusive = small, poorly fitted or top-dose-only effect, or another doubt; inactive = no such curve, though single readings can be large or run the other way;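 also: potency is read from the fitted curve at half-maximal effect; plate controls were no enzyme wells and a reference inhibitor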
# CBFb RUNX1 block – qHTS Assay for Compounds Blocking the Interaction Between CBF-beta and RUNX1 for the Treatment of Acute Myeloid Leukemia. Runt-related transcription factor 1 (Homo sapiens) + Core-binding factor subunit beta …. AlphaScreen CBFb-His/RUNX1-biotin binding, biochemical. Potency, µM (top dose mostly 59.8 µM), without a hit: at the top dose activity, negative = inhibition, hits mostly inhibitors. 230,000 tested, under 10 active. AID 1477, 2009; also: % of control where 0% means no effect
#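 His-tagged CBF-beta and biotinylated RUNX1 (30 nM each) were premixed 20 min at room temperature, exposed to compound for 15 min, then given nickel-chelate and streptavidin AlphaScreen beads (50 ng each). After 90 min, AlphaScreen signal was read.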
# PNC assembly inh – High Content Assay for Compounds that inhibit the Assembly of the Perinucleolar Compartment; PC3M PTB-GFP, PNC prevalence imaging, 16 h; active compounds read low; AID 2417, 2010; activity change (PNC), negative = inhibition, % at 10 µM; 140,000 tested, 3.1% active;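 active = readout at or below -70, meaning at least 70% loss of cells showing the perinucleolar compartment, a nuclear body marking cancer cells; inconclusive = readout between -30 and a set limit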;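 also: plate controls were DMSO wells for no effect and camptothecin positive control wells for full effect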
#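 Compounds are pinned in duplicate onto adhered PC3M cells stably expressing GFP-tagged PTB and incubated 16 h at 37 C. Cells are then fixed, nuclei stained with Hoechst, and PNC-positive cells counted.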
# HttQ103 aggreg – qHTS Multiplex Assay to Identify Dual Action Probes in a Cell Model of Huntington: Aggregate Formation (GFP). PC12 HttQ103-GFP aggregates, Acumen cytometry, 40 h. Potency, µM (top dose mostly 46.1 µM), without a hit: at the highest dose activity change, negative = inhibition, hits mostly inhibitors. 220,000 tested, 1.1% active. AID 1688, 2009; also: potency is read from the fitted curve at half-maximal effect; % is scaled to controls: 0 for no effect and ±100 for the full control effect; nearly all actives have a fitted effect of over 60% in size
#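 Ecdysone-promoter PC12 model expressing HTT exon 1 Q103 fused to GFP, induced by tebufenozide at 100 nM final. Compounds titrated; aggregates sized 1–25 µm scored on a 488 nm laser cytometer.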
# Active calls of the source: *; ? = inconclusive; nt = no result shown; [ ] = another dose, or the depositor's remark. Shown are actives, neighbours in structure and some others; about 11% of the full set was active somewhere. Unless noted, calls follow the shape of the dose curve; as a rule, active = well fitted curve in the direction sought with a large enough effect; inconclusive = small, poorly fitted or top-dose-only effect, or another doubt; inactive = no such curve, though single readings can be large; an effect the other way counts as inactive or inconclusive.
SMILES,HTT ATP protect,HPGD block,ALDH1A1 inh,CBFb RUNX1 block,PNC assembly inh,HttQ103 aggreg
Cc1noc(C)c1-c1cc(NCc2cccs2)ncn1,17%,nt,-5%,nt,nt,nt
CCCCn1c(=O)[nH]c(=O)c2c1nc(-c1ccccc1F)n2Cc1ccccc1OC,-100%,nt,?,-2%,nt,-21%
CCOCC(=O)Nc1ccc(F)c(F)c1,-9%,28µM*,-1%,4%,-10,16%
COCC#Cc1ccc(C2NC(C(=O)O)CCC2C)cc1 (configuration not stated),-48%[10 µM],nt,16%[13.5 µM],-3%[13.1 µM],nt,nt
Cc1cc2oc(=O)cc(-c3ccccc3)c2c(C)c1-c1ccc(C#N)cc1,-61%,-21%,13µM*,-9%[89.1 µM],nt,nt
c1ccc(Cn2nnnc2C(c2ccccc2)N2CCN(c3nc4ccccc4s3)CC2)cc1 (configuration not stated),9%[10 µM],-9%,11µM*,12%,35,1%
CC(=O)Cc1nsc(NC(=O)c2ccc(-c3cc(C(F)(F)F)ccc3Cl)o2)n1,0%,-16%,3%,-2%,34,2µM*
CC1(C)CC(=O)c2c(oc3cc4c(cc23)OCO4)C1,-87%,2.5µM*,7.9µM*,14%,nt,nt
COc1cc(/C=N/Nc2ccc(Cl)c(C(=O)O)c2)ccc1OC(=O)c1cccs1,-18%,nt,?,-18%,nt,2%
COc1ccccc1C(=O)COC(=O)CNS(=O)(=O)c1ccc(C)cc1,-24%,nt,-3%,-2%,nt,1%
CC(C)(C)c1nc2ccccc2c2nnc(SCC(=O)NCc3ccco3)n12,-11%[10 µM],16µM*,25µM*,-5%,-19,-4%
CCOC(=O)c1[nH]c2c(c1-c1ccccc1)C(=O)CC(c1ccccc1)C2 (configuration not stated),nt,-1%,11%,2%[2.36 µM],12,1%
O=C(Nc1cc(Cl)ccc1O)c1snnc1-c1ccccc1,-67%,-20%,-10%,-9%,-7,16µM*
C#CCOCCCC(=O)O,-5%[10 µM],-14%,-4%[13.5 µM],nt,nt,nt
CCOC(=O)C1CCN(C(=O)COc2ccc(S(=O)(=O)N3CCCC3)cc2C)CC1,-24%,nt,18µM*,10%,nt,-7%
COc1ccc(CNCCNC(=O)c2cccs2)c(OC)c1OC,-1%[10 µM],nt,?,5%,nt,-1%[9.22 µM]
CCOC(=O)c1cc(C)sc1NC(=O)C(c1ccccc1)c1ccccc1,nt,-29%,10%,-2%,9,-1%
Cc1cccc(NC(=O)Cn2c(=O)n3nc(CCn4nc(C)cc4C)nc3c3ccccc32)c1,-9%,-24%,14µM*,2%,43,0%
CC(=O)C1=C(C)NC(SCC(=O)c2ccc(Cl)cc2)=C(C#N)C1c1ccco1 (configuration not stated),6%,32µM*,20µM*,9%,29,8%
S=C(NCCc1ccccc1)N1CCN(Cc2ccccc2)CC1,0%[10 µM],2%,7.9µM*,14%,29,13%
Fc1ccccc1SCc1nnc(-c2ccccc2Br)o1,-63%,nt,?,15%,nt,1%
CCCc1nnc(-c2cc(OC)c(OC)c(OC)c2)o1,-1%[10 µM],-9%,?,3%,-91*,19%
CCNC(=O)[C@H]1O[C@@H](n2cnc3c(N)nc(NCCc4ccc(CCC(=O)O)cc4)nc32)[C@H](O)[C@H]1O,nt,-22%,-10%,2%,nt,nt
CSc1ccc(S(=O)(=O)NCc2ccc(Cl)cc2Cl)cc1,3%,-7%,25µM*,9%,?,-14%[9.22 µM]
Nc1sc2c(c1C(=O)c1ccccc1)CCCC2,-16%,?,14µM*,-5%,6,-1%
SMILES,HTT ATP protect,HPGD block,ALDH1A1 inh,CBFb RUNX1 block,PNC assembly inh,HttQ103 aggreg
CCOC(=O)C1=C(O)C(=O)N(Cc2ccc(C(C)(C)C)cc2)CC1,-10%[10 µM],nt,14µM*,-1%,nt,11%[9.22 µM]
O=C(c1ccncc1)N1CCC2(CCCN(Cc3ccncc3)C2)CC1,14%,1%,11%,nt,nt,nt
CCCCCCC#Cc1cc(OC)c(OC)cc1C(N1CC(C)c2ccccc21)N1CC(C)c2ccccc21 (configuration not stated),-22%[10 µM],nt,?,14%[13.1 µM],nt,nt
CCC(=O)N1CCN(c2nc3ccccc3s2)CC1,-48%,-6%,-3%,1%,-15,-17%
CCn1c(SCC(=O)NCc2ccco2)nnc1-c1c[nH]c2ccccc12,-24%,-18%,-8%,-2%,13,?
CC(C)NC(=O)CSc1nncn1-c1ccccc1,6%,-6%,3%,4%,-97*,-7%[9.22 µM]
C[C@@H]1OC(Oc2ccccc2-c2cc(=O)c3c(O)cc(O)c([C@@H]4O[C@H](CO)[C@@H](O)[C@H](O)[C@H]4O)c3o2)[C@H](O)[C@H](O)[C@H]1O (some centres not stated),nt,nt,nt,12%,nt,nt
CC(C)(C)NC(=O)CSc1nnc(NC(=O)c2ccccc2Cl)s1,-87%,nt,-5%,-2%,nt,16%
CC1=CC(C)(C)[N+](C)(C)c2ccccc21,?,nt,-4%,5%,nt,44%[9.22 µM]
COc1ccccc1C1C=C(c2ccccc2)Nc2nnnn21 (configuration not stated),-12%[10 µM],-4%,?,0%,?,13%
CCOc1ccc(Cc2noc3c2C(=O)CC(C)(C)C3)cc1OCC,-52%,nt,11µM*,13%,nt,-7%
C/C=C/OC(=O)NC(c1ccccc1)[C@]1(C(C)=O)CCCC1=O (some centres not stated),-5%[10 µM],nt,4%[13.5 µM],2%[13.1 µM],nt,nt
COC(=O)C(NC(=O)COc1ccccc1)(Nc1nc2c(s1)CCCC2)C(F)(F)F (configuration not stated),-8%[10 µM],35µM*,-3%,21%,-14,2%
Cc1ccc2[nH]c3c(N4CCCCCC4)ncnc3c2c1,9%[1.9 µM],-14%,-2%,-1%,?,8.9µM*
CCNc1ncc2nc(-c3cccs3)c(=O)n(Cc3cccc(OC)c3)c2n1,-25%,nt,?,nt,nt,nt

# Screening results as filed in PubChem.
